PubChem BioAssay (NCATS)
Inconclusive results are not listed. Entries that show only a call come without a potency. Calls of active or inactive are those of the source. The call rests on the fitted dose curve; in most records, active means well fitted curve in the direction sought with a large enough effect; inconclusive means small, poorly fitted or top-dose-only effect, or another doubt; inactive means no such curve, though single readings can be large; an effect the other way counts as inactive or inconclusive. Peptide text beside a SMILES is read from it.

Experiments:
[1] = Cell Viability - LYMP2-003 (AID 965); details: LYMP2-003 lymphoblastoid cell viability; series mostly up to 92.2 µM;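 further: cells exposed to compounds for 24 h before reading; nearly all actives have a fitted effect of over 50% in size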
How it was run: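 Acute cytotoxicity is scored as a concentration-dependent drop in intracellular ATP, measured by luciferase luminescence in human lymphoblastoid cells treated for 24 hours at 37 C. AC50 values derive from Hill-equation modelling.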

[2] = Cell Viability - LYMP2-004 (AID 966); details: LYMP2-004 lymphoblastoid cell viability, qHTS; series mostly up to 92.2 µM; further: nearly all actives have a fitted effect of over 65% in size
How it was run: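 Cells seeded 2500/well, rested 5 hr at 37 C, dosed across a concentration series, incubated 24 hr at 37 C, then CellTiter-Glo added for 30 min at room temperature and luminescence read. Hill fitting gave AC50.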

[3] = Cell Viability - LYMP2-005 (AID 967); details: LYMP2-005 lymphoblastoid cell viability; series mostly up to 92.2 µM
How it was run: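 qHTS viability screen in LYMP2-005 cells: 24 h at 37 C with compound, ATP luminescence via CellTiter-Glo, AC50 from Hill curves.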

[4] = Cell Viability - LYMP2-011 (AID 969); details: LYMP2-011 lymphoblastoid cells viability; series mostly up to 92.2 µM; further: nearly all actives have a fitted effect of over 60% in size
How it was run: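 2500 cells/well, 5 hr 37 C; compound added, 24 hr 37 C; CellTiter-Glo 30 min RT; luminescence. qHTS concentration-response, Hill-equation AC50. Tetraoctylammonium bromide positive control.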

[5] = Cell Viability - LYMP2-013 (AID 970); details: LYMP2-013 lymphoblastoid cells viability; series mostly up to 92.2 µM; further: nearly all actives have a fitted effect of over 55% in size
How it was run: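 qHTS; 2500 lymphoblastoid cells/well; 5 hr 37 C settle; cpd 24 hr 37 C; CellTiter-Glo, 30 min RT; luminescence. AC50 = Hill fit.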

[6] = Cell Viability - LYMP2-015 (AID 971); details: LYMP2-015 lymphoblastoid cell viability; series mostly up to 92.2 µM; further: nearly all actives have a fitted effect of over 55% in size
How it was run: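 Luminescent ATP read-out (CellTiter-Glo) served as the viability measure after lymphoblastoid cells were exposed to compounds for 24 hours at 37 C. Concentration-response data were fitted with the Hill equation to give AC50.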

[7] = Cell Viability - LYMP2-017 (AID 972); details: LYMP2-017 lymphoblastoid cell viability; series mostly up to 92.2 µM; further: nearly all actives have a fitted effect of over 55% in size
How it was run: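 2500 cells/well, 5 h 37 C; cpd 24 h 37 C in complete medium; CellTiter-Glo, 30 min RT; luminescence (ATP). AC50 via Hill fit, qHTS.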

[8] = Cell Viability - LYMP2-019 (AID 973); details: LYMP2-019 lymphoblastoid cell line viability; series mostly up to 92.2 µM; further: nearly all actives have a fitted effect of over 55% in size
How it was run: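 Luminescent ATP read-out (CellTiter-Glo, 30 min room temperature) served as the viability measure after 24 hr treatment of lymphoblastoid cells at 37 C. Concentration-response data were fitted to the Hill equation for AC50.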

[9] = Cell Viability - LYMP2-021 (AID 974); details: LYMP2-021 lymphoblastoid cells viability; series mostly up to 92.2 µM
How it was run: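 Plate 2500 lymphoblastoid cells per well and incubate 5 hr at 37 C. Add compounds over a concentration range and incubate 24 hr at 37 C. Add CellTiter-Glo, wait 30 min at room temperature, read luminescence.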

[10] = Cell Viability - LYMP2-023 (AID 975); details: LYMP2-023 lymphoblastoid cell viability; series mostly up to 92.2 µM; further: nearly all actives have a fitted effect of over 55% in size
How it was run: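 2500 cells/well, 5 hr 37 C; cpd 24 hr 37 C; CellTiter-Glo, 30 min RT; luminescence. qHTS conc-response, Hill fit -> AC50. Pos ctrl tetraoctylammonium bromide.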
Potency means the concentration at half of the fitted maximal effect.

Structure (SMILES) | Potency [1] | Potency [2] | Potency [3] | Potency [4] | Potency [5] | Potency [6] | Potency [7] | Potency [8] | Potency [9] | Potency [10]
NS(=O)(=O)c1cc(C(=O)O)c(NCc2ccco2)cc1Cl | inactive | inactive | inactive | inactive | inactive | inactive | inactive | inactive | inactive | inactive
Nc1ccc(S(N)(=O)=O)cc1 | inactive | inactive | inactive | inactive | inactive | inactive | inactive | inactive | inactive | inactive
CCCCC(CC)COC(=O)C(C#N)=C(c1ccccc1)c1ccccc1 (stereo unspecified) | inactive | inactive | inactive | inactive | inactive | inactive | inactive | inactive | inactive | inactive
CC(=O)Nc1ccc(O)cc1 | inactive | inactive | inactive | inactive | inactive | inactive | inactive | inactive | inactive | inactive
Cc1ccc(C)c(OCCCC(C)(C)C(=O)O)c1 | inactive | inactive | inactive | inactive | inactive | inactive | inactive | inactive | inactive | inactive
c1ccc2[nH]c(-c3cscn3)nc2c1 | inactive | inactive | inactive | inactive | inactive | inactive | inactive | inactive | inactive | inactive
CCCc1cc(=O)[nH]c(=S)[nH]1 | inactive | inactive | inactive | inactive | inactive | inactive | inactive | inactive | inactive | inactive
COC(=O)[C@H](Cc1ccccc1)NC(=O)[C@@H](N)CC(=O)O (H-Asp-Phe-OMe) | inactive | inactive | inactive | inactive | inactive | inactive | inactive | inactive | inactive | inactive
CN(C)c1ccc2nc3ccc(=[N+](C)C)cc-3sc2c1 | 3.98 µM (active) | 5.01 µM (active) | 5.01 µM (active) | 6.31 µM (active) | 7.94 µM (active) | 3.98 µM (active) | 6.31 µM (active) | 3.16 µM (active) | 7.94 µM (active) | 3.98 µM (active)
CCc1nc(N)nc(N)c1-c1ccc(Cl)cc1 | inactive | inactive | inactive | – | inactive | – | inactive | – | – | inactive
CS(=O)(=O)OCCCCOS(C)(=O)=O | inactive | inactive | inactive | inactive | inactive | inactive | inactive | inactive | inactive | inactive
COc1c2occc2cc2ccc(=O)oc12 | inactive | inactive | inactive | inactive | inactive | inactive | inactive | inactive | inactive | inactive
Cc1cc(O)c2c(c1)C(=O)c1cc(O)cc(O)c1C2=O | inactive | inactive | inactive | inactive | – | inactive | – | – | – | –
